# Screens: PubChem, National Center for Advancing Translational Sciences (NCATS)
# An excerpt weighted towards active compounds, which were near 19% of everything screened.
# IL1B secr inh: inflammasome signaling inhibition, IL-1 beta readout; 360,000 tested, 4.7% active; activity change, % at 57.5 µM; AID 743279; THP-1 LPS/ATP IL-1B secretion, AlphaLISA, 16 h; active compounds read low; in the data active = activity change below about -50%; inconclusive = mostly about -30% to -49%
#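 Secreted IL-1B measured by AlphaLISA bead assay after 16 h compound exposure of THP-1 cells; compounds (final up to 57.5 uM) added 1 h before LPS (250 ng/mL) and ATP (1.25 mM) stimulation; lower signal means less secretion.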
# HT1080-NT tox: kills 2HG-producing HT-1080-NT fibrosarcoma cells. AID 686970. HT-1080-NT fibrosarcoma viability, CellTiter-Glo ATP luminescence, 48 h. 360,000 tested, 1.6% active. Potency, µM (highest dose often 46.1 µM), for the others: at the top dose activity, negative = less viability, most hits filed as cytotoxic;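 also: NT is the 2HG producing partner of a matched IDH1 knockdown line; potency is read from the fitted curve at half-maximal effect; 0% = DMSO-treated cells and -100% = media-only wells without cells; nearly all actives have a fitted effect of over 55% in size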
#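 Compounds were tested in concentration-response format on HT-1080-NT cells for 48 hours at 37 degrees C. Cell viability came from CellTiter-Glo luminescence; curves were classified by r2, response magnitude and activity.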
# TDP1 cell CPT: DT40-hTDP1 cell growth loss with CPT; chicken DT40 Tdp1-/-;hTDP1 cells + 20 nM CPT, ATP luminescence, 48 h; Potency, µM (doses to about 46.2 µM), without a hit: top-dose activity change, negative = growth inhibition, actives largely listed as inhibitors; AID 686979; 420,000 tested, 12% active; also: potency is read from the fitted curve at half-maximal effect; nearly all actives have a fitted effect of over 55% in size
#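 Chicken DT40 Tdp1-/- cells stably complemented with human TDP1 were seeded at 400 cells/well in medium containing 20 nM camptothecin, exposed to pin-transferred compounds, and grown at 37 °C for at least 48 hr. Viability was read as ATP luminescence.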
# DT40 TDP1 no CPT: qHTS for Inhibitors of human tyrosyl-DNA phosphodiesterase 1 (TDP1): qHTS in cells in absence of CPT; DT40 Tdp1-/- hTDP1 cells, no CPT, ATP luminescence, 48 h; Potency, µM (titrated, usually from 46.2 µM), inactives show at the top dose activity change, negative = growth inhibition, usual class: inhibitors; 420,000 tested, 15% active; also: potency is read from the fitted curve at half-maximal effect; nearly all actives have a fitted effect of over 55% in size
#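 Seeded 400 DT40-hTDP1 cells/well (vehicle DMSO, no 20 nM CPT); pinned compounds; ≥48 hr at 37 °C; CellTiter-Glo luminescence as viability measure.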
# HT1080 IDH1KD tx: kills HT-1080 cells with IDH1 knockdown | HT-1080 IDH1 knockdown viability, ATP luminescence, 48 h | Potency, µM (top dose mostly 46.1 µM), for inactives: at the top dose activity, negative = toxicity, actives largely listed as cytotoxic | 360,000 tested, 2% active;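 also: potency is read from the fitted curve at half-maximal effect; 0% = DMSO wells and -100% = cell-free medium wells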
#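 HT-1080-IDH1KD cells (IDH1 knocked down), 750/well in RPMI with 5% FBS, treated with compound 48 h at 37 degrees C. Viability by CellTiter-Glo luminescence, normalised to DMSO and no-cell wells; concentration-response curves classed.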
# uPA surface inh: blocks generation of uPA at the cell surface; cell surface uPA generation assay, qHTS; Potency, µM (doses to about 38.3 µM), for inactives: at the highest dose activity change, negative = inhibition, usual class: inhibitors; 330,000 tested, 0.31% active; active = well fitted inhibition curve with a large enough effect; inconclusive = small, poorly fitted or top-dose-only effect; inactive = no such curve, though single readings can be large or run the other way; tested in mouse RAW 264.7 cells; also: potency is read from the fitted curve at half-maximal effect; nearly all actives have a fitted effect of over 55% in size
# Starred values were filed as active, the others as inactive; ? = inconclusive; · = not tested or not shown. Unless noted, calls follow the shape of the dose curve; as a rule, active = well fitted curve in the direction sought with a large enough effect; inconclusive = small, poorly fitted or top-dose-only effect, or another doubt; inactive = no such curve, though single readings can be large; an effect the other way counts as inactive or inconclusive. Unless noted, % is scaled to controls: 0 for no effect and ±100 for the full control effect.
SMILES,IL1B secr inh,HT1080-NT tox,TDP1 cell CPT,DT40 TDP1 no CPT,HT1080 IDH1KD tx,uPA surface inh
Cc1ccccc1-n1c(/C=C/c2c(C)[nH]c3ccccc23)nc2ccccc2c1=O,·,·,2.1µM*,1.8µM*,·,·
CCCCN1CCC(O)(c2ccccc2)C(C(=O)c2ccccc2)C1 (stereo not given),-11,0%,2.9µM*,2.9µM*,-2%,-4%
[O-]c1ccccc1-[n+]1c(-c2ccccc2)cc(-c2ccccc2)cc1-c1ccccc1,-84*,·,2.1µM*,2.1µM*,?,?
COc1ccc(CCN)cc1S(N)(=O)=O,25,14%,-3%,0%,12%,·
CN(C)S(=O)(=O)c1ccc(C(=O)NNc2nc(-c3ccccc3)c3cc(Br)ccc3n2)cc1,-60*,1%,?,?,-10%,0%
C[C@]12CCC3[C@@H](CCC4=CC(=O)CC[C@@]43C=O)C1CCC2=O (stereo not given in full),7,2%,15%,1%,-6%,5%
O=C1C=C2C=C[C@@H]3CC2(O1)[C@H]1CCCCN31,-96*,-25%,?,18µM*,?,?
C[C@]12CC[C@@H](O)CC1=CC(=O)C1C2CC[C@]2(C)C(=O)CCC12 (stereo not given in full),-14,8%,?,?,9%,3%
CCCCNC(=O)NC(C(N)=O)P(=O)(OCC)OCC (stereo not given),-10,2%,20%,17%,5%,-1%
COC(=O)c1ccc(NC(=O)CSc2nc3ccc(N4C(=O)C5C6C=CC(C6)C5C4=O)cc3s2)cc1 (stereo not given),?,-29%,21µM*,18µM*,?,-10%
CCCOc1ccccc1OCC(=O)N1CCN(CC(=O)N2CCOCC2)CC1,-7,-3%,-3%,-27%,-4%,·
CC[C@@H](CO)C1CC2NC3CC4(c5ccccc5N(C)[C@@H]24)C(O)C31 (stereo not given in full),-19,-2%,-6%,-4%,-1%,14%
CCOC(=O)c1ccc2c(c1)N(CC)C(=O)c1ccccc1S2,15,-2%,?,?,0%,-3%
O=S1(=O)NCC2(CC2)CN1Cc1ccccc1,0,15%,-7%,-14%,25%,·
Cc1cc(C)c(C(=O)CSc2n[nH]c(=O)n2C2CC2)cc1C,-7,-16%,11µM*,20µM*,32µM*,1%
CN1CCCC2c3ccccc3CCC21 (stereo not given),20,8%,-9%,?,2%,·
Oc1c(Cl)cccc1Cc1cc(Cl)cc(Cl)c1O,?,?,?,21µM*,?,0%
O=c1[nH]c2ccccc2n1C1CCN(C(c2cc3ccccc3o2)c2nnnn2-c2ccc3c(c2)OCCO3)CC1 (stereo not given),?,?,?,15µM*,18µM*,·
CCCC(=O)O[C@]1(C(=O)COC(=O)CC)[C@@H](C)C[C@H]2[C@@H]3CCC4=CC(=O)C=C[C@]4(C)[C@@]3(F)[C@@H](O)C[C@@]21C,·,·,?,24µM*,·,·
C[C@]12C=CC(=O)C=C1CC[C@@H]1C2=CC[C@]2(C)[C@@H](C(=O)CN3CCN(c4cc(N5CCCC5)nc(N5CCCC5)n4)CC3)CC[C@@H]12,?,-26%,18µM*,13µM*,-25%,?
Clc1ccc(CSC(Cn2ccnc2)c2ccc(Cl)cc2Cl)cc1 (stereo not given),-10,?,?,18µM*,?,-11%
CN(C)CCN(CC1CCCN(Cc2ccccc2F)C1)C(=O)Cc1c(F)cccc1F (stereo not given),?,-3%,-15%,-20%,-14%,-2%
Cn1c(N2CCNCC2)nc2ccccc21,1,14%,-17%,-13%,11%,·
CCOC(=O)C1(CCOc2ccccc2)CCN(Cc2cnc(SC)nc2)CC1,?,0%,?,18µM*,-19%,-2%
CCOC(=O)C1=C(N)OC2=C(C(=O)CCC2)C12C(=O)N(C)c1ccccc12 (stereo not given),1,3%,0%,-4%,-4%,2%
COc1cccc(CNCCc2ccc3c(c2)OCO3)c1OC,-15,0%,-35%,?,0%,20%
